From PubChem BioAssay (NCATS)
Unmarked numbers belong to inactive results. Results filed as inconclusive are left out. Entries that show only a call come without a potency. Active and inactive are the calls of the source. Unless noted, calls come from the whole dose curve; as a rule, active = well fitted curve in the direction sought with a large enough effect; inconclusive = small, poorly fitted or top-dose-only effect, or another doubt; inactive = no such curve, though single readings can be large; an effect the other way counts as inactive or inconclusive.

How the values were obtained:
[1] = Validation of Assay for Modulators of Lamin A Splicing (AID 1459; active = well fitted curve in the direction sought with a large enough effect in the signal ratio; the % refers to the signal ratio;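 note: cells exposed to compound for two days before reading; ratio rise marks activators and ratio drop marks inhibitors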)
How it was run: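 Readout: ratio of GFP (500-530 nm) to RFP (575-640 nm) total object intensity by 488 nm laser-scanning cytometry after 48 hrs. Cells were HeLa S3 clones carrying lamin A-EGFP minigene plus DsRed2 viability reporter; vehicle 0.5% DMSO final.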

[2] = biological target: DNA repair nuclease/redox regulator APEX1 (Homo sapiens) (UniProt P27695); experiment: qHTS Validation Assay for Inhibitors of the Human Apurinic/apyrimidinic Endonuclease 1 (APE1) (AID 1705;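 note: TAMRA fluorescence gain over two minutes as APE1 cuts a quenched THF abasic duplex; series mostly up to about 57 µM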)
Chain of DNA repair nuclease/redox regulator APEX1 (Homo sapiens) (P27695 whole entry, looked up): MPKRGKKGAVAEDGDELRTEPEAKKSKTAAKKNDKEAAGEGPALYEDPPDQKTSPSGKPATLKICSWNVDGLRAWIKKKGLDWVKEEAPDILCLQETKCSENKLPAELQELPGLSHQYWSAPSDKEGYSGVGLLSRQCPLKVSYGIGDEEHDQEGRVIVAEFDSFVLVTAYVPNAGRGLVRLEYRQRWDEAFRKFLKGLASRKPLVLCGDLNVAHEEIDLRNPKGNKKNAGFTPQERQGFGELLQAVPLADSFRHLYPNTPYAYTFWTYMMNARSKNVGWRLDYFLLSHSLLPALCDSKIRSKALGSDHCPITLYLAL
How it was run: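 Read-out: TAMRA fluorescence (525 nm ex, 598 nm em) from cleavage of a quenched THF abasic-site duplex, 50 nM final; activity taken as intensity change between third and first of three reads 60 s apart.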

[3] = Counterscreen for APE1 Inhibitors: Fluorescent Dye Displacement Validation Assay (AID 1707)
How it was run: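 Thiazole Orange (250 nM) bound to 50 nM TAMRA-labelled dsDNA with tetrahydrofuran abasic site; displacement by DNA-binding compounds lowers fluorescence. Buffer 50 mM Tris-HCl pH 7.5, 50 mM NaCl, 2 mM MgCl2, 0.01% Tween-20; endpoint read at 480/540 nm.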

[4] = biological target: Endonuclease 4 (Escherichia coli (strain K12)) (UniProt P0A6C1); experiment: Counterscreen for APE1 Inhibitors: qHTS Validation Assay for Inhibitors of Endonuclease IV (AID 1708)
How it was run: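 Enzymatic AP-site incision assay using a double-stranded THF substrate labelled with TAMRA and BHQ-2; released fluorescence signals activity. Enzyme 2 nM, substrate 50 nM, 15 min compound preincubation.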

[5] = qHTS for differential inhibitors of proliferation of Plasmodium falciparum line Dd2 (AID 1882); conditions: Potency: Plasmodium falciparum Dd2 proliferation inhibition;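 note: series mostly up to about 29 µM; compound exposure of 72 h on infected erythrocytes; nearly all actives have a fitted effect of over 65% in size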
How it was run: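 SYBR Green I DNA fluorescence read-out, ex 485/em 535 nm. Signals were normalized to 0.29 uM artemisinin and DMSO wells, then corrected using vehicle-only plates flanking each stack. Parasite growth ran 72 h in erythrocytes before lysis.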

[6] = qHTS for differential inhibitors of proliferation of Plasmodium falciparum line W2 (AID 1883); conditions: Potency: Plasmodium falciparum W2 proliferation inhibition;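 note: potency is the fitted concentration of half-maximal effect; parasites grown with compound for 72 h before lysis and staining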
[7] = biological target: Ferritin light chain (Equus caballus) (UniProt P02791); experiment: qHTS Validation Assay for Identification of Novel General Anesthetics (AID 2323); note: series mostly up to about 77 µM
Chain of Ferritin light chain (Equus caballus) (P02791 2-175 limits assumed): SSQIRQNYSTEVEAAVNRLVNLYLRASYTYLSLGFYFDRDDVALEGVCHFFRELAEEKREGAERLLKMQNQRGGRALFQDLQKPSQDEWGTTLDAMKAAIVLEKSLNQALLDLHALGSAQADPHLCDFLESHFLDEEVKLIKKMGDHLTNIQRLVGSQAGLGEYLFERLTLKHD
How it was run: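 10 uM horse-spleen apoferritin + 1-AMA (50% saturated, PBS); cpd pin-transferred, 10 min RT. Ex 380/Em 535 nm endpoint. Activity normalized between free 1-AMA and 1-AMA/apoferritin; 4-parameter Hill fit of concentration-response.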

[8] = biological target: ATP-dependent DNA helicase Q1 (Homo sapiens) (UniProt P46063); experiment: qHTS Validation Assay for Inhibitors of RecQ-Like Dna Helicase 1 (RECQ1) (AID 2353)
Chain of ATP-dependent DNA helicase Q1 (Homo sapiens) (P46063 whole entry, looked up): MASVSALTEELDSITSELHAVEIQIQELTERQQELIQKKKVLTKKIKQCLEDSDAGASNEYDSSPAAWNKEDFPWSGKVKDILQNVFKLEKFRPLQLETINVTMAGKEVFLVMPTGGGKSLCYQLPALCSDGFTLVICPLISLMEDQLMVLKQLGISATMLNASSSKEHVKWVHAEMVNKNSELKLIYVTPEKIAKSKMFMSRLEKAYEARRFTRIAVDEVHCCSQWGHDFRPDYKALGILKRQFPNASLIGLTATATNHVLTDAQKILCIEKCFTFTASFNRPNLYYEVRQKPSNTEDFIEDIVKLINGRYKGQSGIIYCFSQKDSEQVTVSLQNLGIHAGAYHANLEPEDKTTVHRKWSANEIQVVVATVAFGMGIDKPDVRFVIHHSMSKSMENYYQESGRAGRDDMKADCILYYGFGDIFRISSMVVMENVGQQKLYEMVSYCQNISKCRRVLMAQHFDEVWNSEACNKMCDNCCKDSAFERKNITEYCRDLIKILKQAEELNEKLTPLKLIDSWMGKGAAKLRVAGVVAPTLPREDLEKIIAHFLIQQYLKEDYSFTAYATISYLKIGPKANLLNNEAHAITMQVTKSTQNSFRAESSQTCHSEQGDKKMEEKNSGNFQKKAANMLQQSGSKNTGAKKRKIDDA
How it was run: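 50 nM RECQ1T1 preincubated 15 min with compound in Tris pH 8.0 buffer with MgCl2, DTT, Tween-20 and 2.5 ug/ml poly(dI-dC); started with 200 nM TAMRA/BHQ-2 forked duplex and 2 mM ATP. Unwinding read as fluorescence (525/598 nm), two reads 2 h apart.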

[9] = biological target: RecQ-like DNA helicase BLM (Homo sapiens) (UniProt P54132); experiment: qHTS Validation Assay for Inhibitors of Bloom's syndrome helicase (BLM) (AID 2364)
Chain of RecQ-like DNA helicase BLM (Homo sapiens) (P54132 whole entry, looked up): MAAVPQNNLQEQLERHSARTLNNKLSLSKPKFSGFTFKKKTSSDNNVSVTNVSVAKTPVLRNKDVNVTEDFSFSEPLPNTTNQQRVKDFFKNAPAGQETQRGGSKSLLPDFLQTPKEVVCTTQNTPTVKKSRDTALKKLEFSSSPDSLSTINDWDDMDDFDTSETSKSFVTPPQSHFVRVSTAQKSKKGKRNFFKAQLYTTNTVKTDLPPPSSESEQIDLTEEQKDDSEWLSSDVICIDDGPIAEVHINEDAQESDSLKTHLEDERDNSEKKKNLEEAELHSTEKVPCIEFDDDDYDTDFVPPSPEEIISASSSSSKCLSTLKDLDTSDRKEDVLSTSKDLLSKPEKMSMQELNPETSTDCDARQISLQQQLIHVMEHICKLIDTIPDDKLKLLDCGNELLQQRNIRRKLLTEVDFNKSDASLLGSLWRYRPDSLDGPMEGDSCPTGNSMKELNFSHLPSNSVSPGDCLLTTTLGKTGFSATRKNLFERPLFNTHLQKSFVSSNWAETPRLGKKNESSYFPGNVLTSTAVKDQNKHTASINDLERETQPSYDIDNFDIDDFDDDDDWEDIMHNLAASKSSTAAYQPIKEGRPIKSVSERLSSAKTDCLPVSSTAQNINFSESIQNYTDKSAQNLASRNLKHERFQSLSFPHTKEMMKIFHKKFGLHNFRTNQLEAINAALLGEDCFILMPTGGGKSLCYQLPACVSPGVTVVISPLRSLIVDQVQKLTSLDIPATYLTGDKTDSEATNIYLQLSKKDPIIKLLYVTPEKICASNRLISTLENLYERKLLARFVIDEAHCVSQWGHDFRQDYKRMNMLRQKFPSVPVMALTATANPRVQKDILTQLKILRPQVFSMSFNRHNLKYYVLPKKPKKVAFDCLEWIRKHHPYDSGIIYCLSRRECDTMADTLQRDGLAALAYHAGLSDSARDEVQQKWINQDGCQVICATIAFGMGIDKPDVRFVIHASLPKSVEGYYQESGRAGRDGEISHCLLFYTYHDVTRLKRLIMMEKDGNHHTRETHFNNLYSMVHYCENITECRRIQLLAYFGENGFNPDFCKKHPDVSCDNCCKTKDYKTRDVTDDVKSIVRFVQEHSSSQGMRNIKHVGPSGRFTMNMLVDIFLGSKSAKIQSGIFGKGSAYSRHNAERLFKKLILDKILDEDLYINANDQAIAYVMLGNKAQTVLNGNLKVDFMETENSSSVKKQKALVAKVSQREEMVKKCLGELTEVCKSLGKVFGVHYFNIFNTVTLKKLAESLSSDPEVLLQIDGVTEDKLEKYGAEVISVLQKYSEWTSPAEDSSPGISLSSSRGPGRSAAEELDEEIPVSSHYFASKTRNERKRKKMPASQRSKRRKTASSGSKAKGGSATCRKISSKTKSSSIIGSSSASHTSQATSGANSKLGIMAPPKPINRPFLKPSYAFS
How it was run: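 Forked 20-bp duplex substrate (200 nM, TAMRA/BHQ-2) plus 2 mM ATP added after 15 min compound preincubation with 50 nM enzyme, pH 8.0, poly(dI-dC) 2.5 ug/ml. Strand separation followed by fluorescence (525/598 nm) over 2 h, normalized to enzyme-free and DMSO controls.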

[10] = Cytometric Cell-Based qHTS for Inhibitors of the mTORC1 Signaling Pathway in MEF (Tsc2-/-, p53-/-) Cells (AID 2660);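 note: percent of cells above a phospho-rpS6 to PI ratio cutoff in each well; series mostly up to about 38 µM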
How it was run: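 Tsc2-/-, p53-/- MEFs (empty vector) exposed to compound 24 h at 37 C, fixed, stained with Alexa-488 anti-phospho-rpS6 Ser235/236 and propidium iodide. Acumen laser scanning; phospho-S6/PI ratio thresholded against 7.5 nM rapamycin, reported as % positive cells.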

[11] = High Content Imaging Cell-Based qHTS for Inhibitors of the mTORC1 Signaling Pathway in MEF (Tsc2-/-, p53-/-) Cells (AID 2666);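 note: percent of cells scored positive for phospho-rpS6 Ser235/236 immunostaining by imaging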
How it was run: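 Cells were plated, dosed with compound after 24 hrs, and incubated another 24 hrs at 37 degree Celsius. Fixed cells were immunostained for phospho-rpS6 Ser235/236 and counterstained, and the normalized signal was scored as % active cells against rapamycin and DMSO controls.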

[12] = High Content Imaging Cell-Based qHTS for Inhibitors of the mTORC1 Signaling Pathway in MEF Cells (AID 2667);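 note: Tsc2-/- p53-/- MEFs stably re-expressing wild-type Tsc2 exposed 24 h; series mostly up to about 38 µM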
How it was run: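 Immunofluorescence for rpS6 phosphorylation in MEFs of Tsc2-/-, p53-/- background rescued with WT Tsc2. Compound exposure lasted 24 hrs. Inhibition was scored against rapamycin-treated control wells.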

[13] = Cytometry Cell-Based qHTS for Inhibitors of the mTORC1 Signaling Pathway in MEF cells (AID 2668);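 note: Tsc2-/- p53-/- mouse embryonic fibroblasts stably re-expressing wild-type Tsc2; percent cells positive for phospho-rpS6 Ser235/236 relative to propidium iodide stain; series mostly up to about 38 µM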
How it was run: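 Read-out: phospho-rpS6 Ser235/236 immunofluorescence normalized to propidium iodide intensity, scored as % active cells against a rapamycin (7.5 nM) threshold. Cells: Tsc2-/-, p53-/- MEFs stably expressing WT Tsc2, compound-treated 24 hrs at 37 degree Celsius.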

[14] = Validation screen for inhibitors of Lassa infection (AID 463096; calls by dose curve)
[15] = Validation screen for small molecules that induce DNA re-replication in MCF 10A normal breast cells (AID 463097); note: nearly all actives have a fitted effect of over 60% in size
How it was run: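 250 MCF 10A cells/well; compound pin-transferred; 48 hr, 37 C, 5% CO2; Hoechst 40 min; imaged 405/500-530 nm. Hits = more high-intensity nuclei.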

[16] = biological target: Ubiquitin carboxyl-terminal hydrolase 2 (Homo sapiens) (UniProt O75604); experiment: qHTS Validation Assay for Inhibitors of Ubiquitin-specific Protease USP2a Using CHOP2 as the Reporter (AID 463106)
Chain of Ubiquitin carboxyl-terminal hydrolase 2 (Homo sapiens) (O75604 whole entry, looked up): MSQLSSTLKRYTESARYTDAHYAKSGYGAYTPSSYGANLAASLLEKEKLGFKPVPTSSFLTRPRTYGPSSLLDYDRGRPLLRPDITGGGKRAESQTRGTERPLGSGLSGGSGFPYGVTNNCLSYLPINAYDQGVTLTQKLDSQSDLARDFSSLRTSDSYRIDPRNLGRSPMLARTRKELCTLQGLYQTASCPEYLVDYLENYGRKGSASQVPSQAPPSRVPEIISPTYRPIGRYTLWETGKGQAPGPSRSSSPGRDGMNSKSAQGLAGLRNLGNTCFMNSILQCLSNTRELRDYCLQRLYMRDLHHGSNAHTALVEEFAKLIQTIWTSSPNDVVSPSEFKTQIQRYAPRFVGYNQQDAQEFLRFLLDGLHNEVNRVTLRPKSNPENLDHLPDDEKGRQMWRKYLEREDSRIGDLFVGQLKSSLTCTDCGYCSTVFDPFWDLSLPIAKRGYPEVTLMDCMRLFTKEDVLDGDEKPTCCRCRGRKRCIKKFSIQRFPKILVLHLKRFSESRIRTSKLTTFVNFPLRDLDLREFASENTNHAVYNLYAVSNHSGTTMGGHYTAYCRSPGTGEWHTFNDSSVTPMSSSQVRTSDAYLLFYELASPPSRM
How it was run: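 10nM USP2 core + cpd, 30min RT; add 25nM Ub-CHOP2/25nM substrate; 60min RT; FI 485/531nm. Buffer Tris pH 8.0, CaCl2, BME, CHAPS. Norm. to NEM = 100% inhibition; time-zero read flags fluorescent artifacts.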

[17] = biological target: DNA polymerase III PolC-type (Bacillus subtilis (strain 168)) (UniProt P13267); experiment: qHTS Validation Assay for the Inhibitors of DNA Replication in Gram-Positive Bacteria (AID 485295);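 note: reconstituted holoenzyme with PolC plus beta clamp SSB and primase; PicoGreen fluorescence of double-stranded DNA made on primed circular M13 template; series mostly up to about 57 µM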
Chain of DNA polymerase III PolC-type (Bacillus subtilis (strain 168)) (P13267 whole entry, looked up): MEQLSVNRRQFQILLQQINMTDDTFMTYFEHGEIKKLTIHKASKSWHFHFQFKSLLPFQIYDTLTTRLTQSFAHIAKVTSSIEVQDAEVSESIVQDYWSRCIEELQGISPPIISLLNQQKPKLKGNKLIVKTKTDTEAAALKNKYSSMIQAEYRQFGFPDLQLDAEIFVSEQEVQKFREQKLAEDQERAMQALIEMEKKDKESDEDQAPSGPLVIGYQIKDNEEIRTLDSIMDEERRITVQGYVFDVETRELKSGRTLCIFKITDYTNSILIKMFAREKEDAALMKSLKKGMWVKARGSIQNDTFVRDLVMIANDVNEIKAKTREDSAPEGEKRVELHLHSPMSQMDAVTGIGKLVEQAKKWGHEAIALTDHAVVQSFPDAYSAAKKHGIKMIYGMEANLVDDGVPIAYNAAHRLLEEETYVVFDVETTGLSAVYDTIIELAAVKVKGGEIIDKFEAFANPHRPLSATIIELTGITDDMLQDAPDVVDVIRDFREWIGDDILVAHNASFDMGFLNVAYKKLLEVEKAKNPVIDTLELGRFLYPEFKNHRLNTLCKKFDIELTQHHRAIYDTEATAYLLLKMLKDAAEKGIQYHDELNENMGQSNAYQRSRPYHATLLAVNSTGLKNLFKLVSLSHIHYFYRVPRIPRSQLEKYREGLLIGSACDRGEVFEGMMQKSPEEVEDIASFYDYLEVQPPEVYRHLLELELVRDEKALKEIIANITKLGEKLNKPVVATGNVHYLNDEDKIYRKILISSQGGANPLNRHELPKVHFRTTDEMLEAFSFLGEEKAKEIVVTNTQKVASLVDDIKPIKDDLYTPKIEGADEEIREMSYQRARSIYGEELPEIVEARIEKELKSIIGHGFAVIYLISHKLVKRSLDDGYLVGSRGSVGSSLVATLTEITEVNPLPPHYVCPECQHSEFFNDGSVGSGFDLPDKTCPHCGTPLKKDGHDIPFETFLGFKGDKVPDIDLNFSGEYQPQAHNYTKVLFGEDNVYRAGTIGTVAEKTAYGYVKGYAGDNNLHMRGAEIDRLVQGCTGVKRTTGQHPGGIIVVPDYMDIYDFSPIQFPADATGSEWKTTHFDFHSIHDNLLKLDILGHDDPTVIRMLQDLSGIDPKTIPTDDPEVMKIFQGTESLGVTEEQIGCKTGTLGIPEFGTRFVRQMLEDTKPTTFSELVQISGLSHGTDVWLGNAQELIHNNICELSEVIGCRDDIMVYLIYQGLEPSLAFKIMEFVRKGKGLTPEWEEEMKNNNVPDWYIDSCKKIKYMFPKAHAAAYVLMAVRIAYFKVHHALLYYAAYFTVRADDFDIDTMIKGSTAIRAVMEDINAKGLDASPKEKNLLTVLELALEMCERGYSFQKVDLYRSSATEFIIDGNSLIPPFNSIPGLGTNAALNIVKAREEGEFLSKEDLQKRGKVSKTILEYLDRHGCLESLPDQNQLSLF
How it was run: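 PicoGreen fluorescence (ex 480–485/em 535–540 nm) reports dsDNA synthesized on ssM13Gori template with dNTPs/NTPs. Enzyme: holoenzyme rebuilt from purified PolC, beta subunit, SSB and primase. Compound preincubated before substrate addition; RT throughout.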

[18] = biological target: Tumor susceptibility gene 101 protein (Homo sapiens) (UniProt Q99816); experiment: qHTS Validation Assay for Iinhibitors of HIV-1 Budding by Blocking the Interaction of PTAP/TSG101 (AID 485342; calls by dose curve)
Chain of Tumor susceptibility gene 101 protein (Homo sapiens) (Q99816 whole entry, looked up, the tested form may be a part): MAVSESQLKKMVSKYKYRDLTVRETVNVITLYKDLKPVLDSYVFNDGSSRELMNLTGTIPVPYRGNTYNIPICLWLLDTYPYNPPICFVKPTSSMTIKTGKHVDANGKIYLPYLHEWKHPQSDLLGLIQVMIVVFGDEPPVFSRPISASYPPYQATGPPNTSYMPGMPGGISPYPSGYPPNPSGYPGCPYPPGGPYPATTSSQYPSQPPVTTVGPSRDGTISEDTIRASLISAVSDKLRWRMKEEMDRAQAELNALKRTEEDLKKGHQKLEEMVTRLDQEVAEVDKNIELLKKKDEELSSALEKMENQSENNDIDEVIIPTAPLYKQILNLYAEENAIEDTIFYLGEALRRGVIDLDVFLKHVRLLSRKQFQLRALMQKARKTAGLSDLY
How it was run: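 FP read-out: FITC-PTAP peptide, 50 nM final, binding Tsg101 binding domain, 10 uM final; 20 min r.t.; 10 mM HEPES pH 7.5, 0.15 M NaCl, 0.01% Tween 20, 3 mM EDTA, 0.1 mM TCEP.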

Structure (SMILES): O=[N+]([O-])c1ccc(O[C@@H]2O[C@H](CO)[C@@H](O)[C@H](O)[C@H]2F)c([N+](=O)[O-])c1
- outcome [1]: inactive
- Potency [2]: inactive
- Potency [3]: inactive
- outcome [4]: inactive
- Potency [5]: inactive
- Potency [6]: 11.2 µM (active)
- outcome [7]: inactive
- Potency [8]: inactive
- Potency [9]: inactive
- outcome [10]: inactive
- Potency [11]: inactive
- Potency [12]: inactive
- Potency [13]: inactive
- Potency [14]: inactive
- Potency [15]: inactive
- Potency [16]: inactive
- Potency [17]: inactive
- outcome [18]: inactive
